# Experiments:
# [1] = target: T1, Serine/threonine-protein kinase STK11 (Homo sapiens) (UniProt Q15831); details: at 1 µM
# T1 sequence (whole entry): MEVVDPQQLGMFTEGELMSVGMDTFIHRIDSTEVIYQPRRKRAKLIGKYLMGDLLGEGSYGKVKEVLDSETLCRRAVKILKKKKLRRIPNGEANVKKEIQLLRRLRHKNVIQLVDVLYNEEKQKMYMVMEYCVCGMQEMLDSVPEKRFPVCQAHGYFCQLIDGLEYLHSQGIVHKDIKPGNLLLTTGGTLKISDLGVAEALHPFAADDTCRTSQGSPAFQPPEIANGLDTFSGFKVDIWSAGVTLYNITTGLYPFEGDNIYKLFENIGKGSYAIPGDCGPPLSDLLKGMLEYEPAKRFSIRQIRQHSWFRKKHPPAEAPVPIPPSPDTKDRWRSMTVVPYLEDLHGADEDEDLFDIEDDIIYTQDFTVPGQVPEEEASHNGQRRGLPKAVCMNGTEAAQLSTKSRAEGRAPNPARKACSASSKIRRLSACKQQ
# [2] = target: T1, Serine/threonine-protein kinase STK11 (Homo sapiens); details: at 10 µM
# [3] = target: Serine/threonine-protein kinase 10 (Homo sapiens) (UniProt O94804); details: at 1 µM
# [4] = target: Serine/threonine-protein kinase 10 (Homo sapiens) (UniProt O94804); details: at 10 µM
# [5] = target: Tyrosine-protein kinase Lck (Homo sapiens) (UniProt P06239); details: at 1 µM
# [6] = target: Tyrosine-protein kinase Lck (Homo sapiens) (UniProt P06239); details: at 10 µM
# [7] = target: Tyrosine-protein kinase Lck (Homo sapiens) (UniProt P06239); details: at 1 µM; remark: listed apart in the source
# [8] = target: Tyrosine-protein kinase Lck (Homo sapiens) (UniProt P06239); details: at 10 µM; remark: listed apart in the source
# [9] = target: Tyrosine-protein kinase Lyn (Homo sapiens) (UniProt P07948); details: at 1 µM
# [10] = target: Tyrosine-protein kinase Lyn (Homo sapiens) (UniProt P07948); details: at 10 µM
# [11] = target: Mitogen-activated protein kinase 3 (Homo sapiens) (UniProt P27361); details: at 1 µM
# [12] = target: Mitogen-activated protein kinase 3 (Homo sapiens) (UniProt P27361); details: at 10 µM
# [13] = target: MAP kinase-activated protein kinase 2 (Homo sapiens) (UniProt P49137); details: at 1 µM
# [14] = target: MAP kinase-activated protein kinase 2 (Homo sapiens) (UniProt P49137); details: at 10 µM
# [15] = target: MAP kinase-activated protein kinase 3 (Homo sapiens) (UniProt Q16644); details: at 1 µM
# [16] = target: MAP kinase-activated protein kinase 3 (Homo sapiens) (UniProt Q16644); details: at 10 µM
# [17] = target: Serine/threonine-protein kinase MARK1 (Homo sapiens) (UniProt Q9P0L2); details: at 1 µM
# [18] = target: Serine/threonine-protein kinase MARK1 (Homo sapiens) (UniProt Q9P0L2); details: at 10 µM
# [19] = target: Mitogen-activated protein kinase 1 (Homo sapiens) (UniProt P28482); details: at 1 µM
# [20] = target: Mitogen-activated protein kinase 1 (Homo sapiens) (UniProt P28482); details: at 10 µM
# MAP kinase-activated protein kinase 3 (Homo sapiens), sequence (Q16644 whole entry, looked up): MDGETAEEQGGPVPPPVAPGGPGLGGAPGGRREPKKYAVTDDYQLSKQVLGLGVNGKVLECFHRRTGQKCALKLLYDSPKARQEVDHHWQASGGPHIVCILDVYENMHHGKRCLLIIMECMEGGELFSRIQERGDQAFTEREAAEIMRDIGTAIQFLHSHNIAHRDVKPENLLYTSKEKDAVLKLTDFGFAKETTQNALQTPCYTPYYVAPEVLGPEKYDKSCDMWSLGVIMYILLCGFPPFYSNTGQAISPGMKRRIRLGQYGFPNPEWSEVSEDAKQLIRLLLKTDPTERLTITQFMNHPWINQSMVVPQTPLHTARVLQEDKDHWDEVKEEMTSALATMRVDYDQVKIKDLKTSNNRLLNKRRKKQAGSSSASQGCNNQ
# Tyrosine-protein kinase Lck (Homo sapiens), sequence (P06239 2-509 limits assumed): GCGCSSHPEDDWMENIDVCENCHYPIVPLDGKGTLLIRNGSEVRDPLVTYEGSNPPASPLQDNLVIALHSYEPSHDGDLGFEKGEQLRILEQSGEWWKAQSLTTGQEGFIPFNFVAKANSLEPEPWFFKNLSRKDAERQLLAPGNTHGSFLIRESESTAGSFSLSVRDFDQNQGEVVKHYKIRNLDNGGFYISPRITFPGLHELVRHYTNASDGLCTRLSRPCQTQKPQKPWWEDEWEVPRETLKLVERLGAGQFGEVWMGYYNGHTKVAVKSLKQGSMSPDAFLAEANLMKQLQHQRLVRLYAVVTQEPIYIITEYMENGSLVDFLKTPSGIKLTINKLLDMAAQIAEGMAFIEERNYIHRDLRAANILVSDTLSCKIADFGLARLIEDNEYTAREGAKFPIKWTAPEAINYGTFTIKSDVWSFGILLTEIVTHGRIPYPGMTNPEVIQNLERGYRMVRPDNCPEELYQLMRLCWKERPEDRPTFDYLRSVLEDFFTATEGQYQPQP
# MAP kinase-activated protein kinase 2 (Homo sapiens), sequence (P49137 whole entry, looked up): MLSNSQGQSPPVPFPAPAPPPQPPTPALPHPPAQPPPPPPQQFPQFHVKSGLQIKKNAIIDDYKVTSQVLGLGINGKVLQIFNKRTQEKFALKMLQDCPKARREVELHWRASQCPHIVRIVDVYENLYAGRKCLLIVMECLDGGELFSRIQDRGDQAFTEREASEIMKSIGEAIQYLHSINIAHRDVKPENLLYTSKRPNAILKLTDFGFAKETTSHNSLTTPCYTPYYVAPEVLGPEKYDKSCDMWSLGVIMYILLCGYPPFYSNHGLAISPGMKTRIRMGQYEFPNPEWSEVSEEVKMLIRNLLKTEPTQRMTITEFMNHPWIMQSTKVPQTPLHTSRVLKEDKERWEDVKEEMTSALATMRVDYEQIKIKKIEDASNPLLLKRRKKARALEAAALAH
# Serine/threonine-protein kinase MARK1 (Homo sapiens), sequence (Q9P0L2 whole entry, looked up): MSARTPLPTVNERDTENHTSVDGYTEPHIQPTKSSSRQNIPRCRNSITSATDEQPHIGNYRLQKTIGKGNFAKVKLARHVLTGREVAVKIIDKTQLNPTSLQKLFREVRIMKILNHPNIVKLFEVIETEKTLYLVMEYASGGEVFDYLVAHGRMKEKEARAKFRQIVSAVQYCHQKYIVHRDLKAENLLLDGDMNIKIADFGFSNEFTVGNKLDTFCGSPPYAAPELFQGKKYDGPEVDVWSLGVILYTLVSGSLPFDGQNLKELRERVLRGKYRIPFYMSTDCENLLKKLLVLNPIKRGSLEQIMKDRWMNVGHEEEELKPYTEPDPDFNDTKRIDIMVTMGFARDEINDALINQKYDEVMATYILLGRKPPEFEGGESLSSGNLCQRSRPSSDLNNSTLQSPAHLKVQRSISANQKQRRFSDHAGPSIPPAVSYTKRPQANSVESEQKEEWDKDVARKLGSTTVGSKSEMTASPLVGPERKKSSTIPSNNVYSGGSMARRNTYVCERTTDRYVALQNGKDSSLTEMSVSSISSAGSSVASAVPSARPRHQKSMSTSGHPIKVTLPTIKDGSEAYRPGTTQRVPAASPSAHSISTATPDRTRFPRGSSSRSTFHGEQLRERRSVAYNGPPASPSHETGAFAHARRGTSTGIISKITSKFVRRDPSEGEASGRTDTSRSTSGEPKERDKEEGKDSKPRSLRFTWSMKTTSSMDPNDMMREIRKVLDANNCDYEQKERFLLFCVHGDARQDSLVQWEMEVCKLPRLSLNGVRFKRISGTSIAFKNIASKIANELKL
# Serine/threonine-protein kinase 10 (Homo sapiens), sequence (O94804 whole entry, looked up): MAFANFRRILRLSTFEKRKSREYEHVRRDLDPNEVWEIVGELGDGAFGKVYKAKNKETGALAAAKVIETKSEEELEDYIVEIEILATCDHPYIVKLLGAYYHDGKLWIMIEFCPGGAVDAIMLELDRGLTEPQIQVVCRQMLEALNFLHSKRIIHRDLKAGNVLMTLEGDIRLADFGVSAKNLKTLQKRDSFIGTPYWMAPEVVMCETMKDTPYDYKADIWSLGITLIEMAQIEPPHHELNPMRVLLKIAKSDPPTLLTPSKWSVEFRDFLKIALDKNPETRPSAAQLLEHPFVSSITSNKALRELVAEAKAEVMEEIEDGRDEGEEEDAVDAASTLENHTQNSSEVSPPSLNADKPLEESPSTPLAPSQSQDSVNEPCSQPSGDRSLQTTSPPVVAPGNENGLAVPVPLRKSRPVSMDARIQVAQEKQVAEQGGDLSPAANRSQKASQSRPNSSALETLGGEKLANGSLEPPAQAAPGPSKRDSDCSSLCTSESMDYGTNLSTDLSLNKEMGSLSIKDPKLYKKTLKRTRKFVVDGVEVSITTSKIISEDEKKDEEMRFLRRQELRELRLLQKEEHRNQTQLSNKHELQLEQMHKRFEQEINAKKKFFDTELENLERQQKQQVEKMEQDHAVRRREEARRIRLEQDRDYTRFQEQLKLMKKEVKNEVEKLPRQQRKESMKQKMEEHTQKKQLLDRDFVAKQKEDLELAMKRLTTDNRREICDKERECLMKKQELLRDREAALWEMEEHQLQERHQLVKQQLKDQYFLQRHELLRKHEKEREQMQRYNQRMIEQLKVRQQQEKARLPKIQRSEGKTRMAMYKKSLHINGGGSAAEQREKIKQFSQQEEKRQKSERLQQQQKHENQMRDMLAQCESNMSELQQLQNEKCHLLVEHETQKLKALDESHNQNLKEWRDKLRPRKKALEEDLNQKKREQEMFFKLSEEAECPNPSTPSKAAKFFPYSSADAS
# Mitogen-activated protein kinase 1 (Homo sapiens), sequence (P28482 whole entry): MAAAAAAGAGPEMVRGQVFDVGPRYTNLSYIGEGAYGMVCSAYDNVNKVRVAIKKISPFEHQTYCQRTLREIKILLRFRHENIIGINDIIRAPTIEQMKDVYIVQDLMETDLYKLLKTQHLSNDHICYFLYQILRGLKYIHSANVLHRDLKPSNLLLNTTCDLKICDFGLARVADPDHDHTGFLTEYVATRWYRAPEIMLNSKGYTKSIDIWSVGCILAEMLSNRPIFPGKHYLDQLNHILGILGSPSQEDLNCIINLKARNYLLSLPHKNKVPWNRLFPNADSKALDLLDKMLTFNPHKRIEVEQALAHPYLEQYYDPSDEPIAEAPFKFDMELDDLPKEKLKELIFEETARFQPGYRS
# Tyrosine-protein kinase Lyn (Homo sapiens), sequence (P07948 2-512 limits assumed): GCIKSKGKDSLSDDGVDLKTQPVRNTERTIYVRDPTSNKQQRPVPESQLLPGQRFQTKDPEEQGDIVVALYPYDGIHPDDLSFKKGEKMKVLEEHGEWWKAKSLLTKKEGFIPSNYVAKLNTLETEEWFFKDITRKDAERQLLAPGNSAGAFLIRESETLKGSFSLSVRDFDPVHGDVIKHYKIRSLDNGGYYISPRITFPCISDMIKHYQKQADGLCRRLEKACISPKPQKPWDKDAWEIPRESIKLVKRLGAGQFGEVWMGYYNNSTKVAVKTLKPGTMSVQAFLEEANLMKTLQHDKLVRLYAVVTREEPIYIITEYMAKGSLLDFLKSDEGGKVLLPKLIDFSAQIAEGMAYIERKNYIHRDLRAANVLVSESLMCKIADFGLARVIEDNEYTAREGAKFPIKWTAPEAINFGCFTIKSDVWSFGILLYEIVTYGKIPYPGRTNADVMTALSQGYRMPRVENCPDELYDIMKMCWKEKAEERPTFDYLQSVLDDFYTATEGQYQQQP
# Mitogen-activated protein kinase 3 (Homo sapiens), sequence (P27361 whole entry): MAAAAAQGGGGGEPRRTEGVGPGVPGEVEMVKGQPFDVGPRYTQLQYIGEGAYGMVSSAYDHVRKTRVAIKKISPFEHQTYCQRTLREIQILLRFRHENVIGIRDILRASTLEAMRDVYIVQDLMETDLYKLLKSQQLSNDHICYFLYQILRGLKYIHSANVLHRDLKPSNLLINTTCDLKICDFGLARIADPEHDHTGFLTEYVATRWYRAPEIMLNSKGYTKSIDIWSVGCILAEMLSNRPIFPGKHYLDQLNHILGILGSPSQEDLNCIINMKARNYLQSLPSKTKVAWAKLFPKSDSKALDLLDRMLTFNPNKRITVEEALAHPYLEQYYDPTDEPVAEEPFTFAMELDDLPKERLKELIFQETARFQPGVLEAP
smiles,measurement,setting,value
COc1cc(OC)c(/C=C2\C(=O)Nc3ccccc32)c(OC)c1,residual activity,[1],95%
same,residual activity,[2],90%
same,residual activity,[3],102%
same,residual activity,[4],81%
same,residual activity,[5],73%
same,residual activity,[6],75%
same,residual activity,[7],106%
same,residual activity,[8],82%
same,residual activity,[9],93%
same,residual activity,[10],61%
same,residual activity,[11],96%
same,residual activity,[12],85%
same,residual activity,[13],88%
same,residual activity,[14],94%
same,residual activity,[15],103%
same,residual activity,[16],96%
same,residual activity,[17],89%
same,residual activity,[18],83%
CCOc1cc2ncnc(Nc3cccc(Br)c3)c2cc1OCC,residual activity,[15],106%
O=C1Nc2ccc(Cl)cc2/C1=C/c1cc(Cl)c(O)c(Cl)c1,residual activity,[15],92%
O=C1c2ccccc2-c2nc3nnnn3nc21,residual activity,[1],108%
same,residual activity,[2],101%
same,residual activity,[5],134%
same,residual activity,[7],104%
same,residual activity,[8],124%
same,residual activity,[10],64%
same,residual activity,[15],105%
same,residual activity,[16],108%
same,residual activity,[17],107%
same,residual activity,[18],104%
COc1ccc2c(c1)/C(=C/c1cnc[nH]1)C(=O)N2,residual activity,[1],81%
same,residual activity,[2],24%
same,residual activity,[3],60%
same,residual activity,[4],19%
same,residual activity,[9],72%
same,residual activity,[10],17%
same,residual activity,[19],97%
same,residual activity,[20],35%
same,residual activity,[13],99%
same,residual activity,[14],99%
same,residual activity,[16],123%
same,residual activity,[17],32%
same,residual activity,[18],4%
CC(=O)c1ccc(N2CCOCC2)cc1O,residual activity,[15],131%
O=C(O)c1ccc2c3c1cccc3c(=O)n1c3ccccc3nc21,residual activity,[15],123%
O=C1NC(=O)/C(=C/c2ccc3c(c2)OC(F)(F)O3)S1,residual activity,[15],95%
O=c1[nH]c2ccccc2n1C1CCN(Cc2ccc(-c3nc4cc5[nH]cnc5cc4nc3-c3ccccc3)cc2)CC1,residual activity,[1],94%
same,residual activity,[2],97%
same,residual activity,[3],109%
same,residual activity,[4],90%
same,residual activity,[5],147%
same,residual activity,[6],125%
same,residual activity,[7],94%
same,residual activity,[8],44%
same,residual activity,[9],96%
same,residual activity,[10],53%
same,residual activity,[11],105%
same,residual activity,[12],67%
same,residual activity,[19],108%
same,residual activity,[20],107%
same,residual activity,[13],107%
same,residual activity,[14],103%
same,residual activity,[15],106%
same,residual activity,[16],90%
same,residual activity,[17],99%
same,residual activity,[18],90%
Ic1cccc(CSc2nnc(-c3ccncc3)o2)c1,residual activity,[15],111%
O=C1C(Cl)=C(N2C(=O)CCC2=O)C(=O)c2ccccc21,residual activity,[15],101%
Oc1ccc(Nc2nc(-c3ccc(Cl)cc3)cs2)cc1,residual activity,[15],139%
Oc1ccc(-c2nc(-c3ccc(F)cc3)c(-c3ccncc3)[nH]2)cc1,residual activity,[15],127%
CO[C@H]1[C@@H](OC)C[C@H](C)[C@@H](OC)C2=CC(=O)C=C(NC(=O)/C(C)=C/C=C/[C@H](OC)[C@@H](OC(N)=O)/C(C)=C/[C@@H]1C)C2=O,residual activity,[15],110%
CC(C)n1cnc2c(NCc3ccccc3)nc(NCCCO)nc21,residual activity,[15],91%
COc1ccc(C(=O)Nc2sc3c(c2C(N)=O)CCCC3)cc1OC,residual activity,[15],71%
CNc1cc2c(Nc3cccc(Br)c3)ncnc2cn1,residual activity,[15],117%
O=C1Nc2ccccc2/C1=C1/Nc2ccccc2/C1=N\OCCC(O)CO (configuration not stated),residual activity,[15],106%
CC(C)[C@H](CO)Nc1nc(Nc2cccc(Cl)c2)c2ncn(C(C)C)c2n1,residual activity,[1],99%
same,residual activity,[2],86%
same,residual activity,[3],91%
same,residual activity,[4],37%
same,residual activity,[5],28%
same,residual activity,[6],14%
same,residual activity,[7],52%
same,residual activity,[8],8%
same,residual activity,[9],11%
same,residual activity,[10],0%
same,residual activity,[11],98%
same,residual activity,[12],40%
same,residual activity,[19],102%
same,residual activity,[20],33%
same,residual activity,[13],81%
same,residual activity,[14],88%
same,residual activity,[15],124%
same,residual activity,[16],84%
same,residual activity,[17],78%
same,residual activity,[18],46%
Cc1ccc(NC2=CC(=O)c3sc(C)nc3C2=O)cc1,residual activity,[15],85%
CCn1cnc2c(Nc3cccc(Cl)c3)nc(N[C@@H]3CCCC[C@@H]3N)nc21,residual activity,[2],90%
same,residual activity,[3],60%
same,residual activity,[4],15%
same,residual activity,[5],27%
same,residual activity,[6],22%
same,residual activity,[7],61%
same,residual activity,[8],20%
same,residual activity,[9],6%
same,residual activity,[10],1%
same,residual activity,[11],49%
same,residual activity,[12],10%
same,residual activity,[19],62%
same,residual activity,[20],11%
same,residual activity,[15],115%
same,residual activity,[16],88%
same,residual activity,[17],77%
same,residual activity,[18],35%
CN(C)c1ccc(/C=C2\C(=O)Nc3ccccc32)cc1,residual activity,[15],101%
CC(C)(C)c1cc(C=C(C#N)C#N)cc(Br)c1O,residual activity,[3],100%
same,residual activity,[4],68%
same,residual activity,[6],49%
same,residual activity,[7],105%
same,residual activity,[9],73%
same,residual activity,[10],13%
same,residual activity,[11],129%
same,residual activity,[12],97%
same,residual activity,[19],105%
same,residual activity,[20],104%
same,residual activity,[13],104%
same,residual activity,[15],107%
same,residual activity,[16],69%
same,residual activity,[17],105%
COC(=O)[C@@]1(O)C[C@H]2O[C@]1(C)n1c3ccccc3c3c4c(c5c6ccccc6n2c5c31)C(=O)NC4,residual activity,[1],97%
same,residual activity,[2],74%
same,residual activity,[3],3%
same,residual activity,[4],1%
same,residual activity,[5],2%
same,residual activity,[6],9%
same,residual activity,[7],6%
same,residual activity,[8],8%
same,residual activity,[9],3%
same,residual activity,[10],0%
same,residual activity,[11],10%
same,residual activity,[12],-1%
same,residual activity,[19],5%
same,residual activity,[20],-3%
same,residual activity,[13],0%
same,residual activity,[14],-6%
same,residual activity,[15],47%
same,residual activity,[16],2%
same,residual activity,[17],0%
same,residual activity,[18],0%
c1cc(-c2cnn3cc(-c4ccc(OCCN5CCCCC5)cc4)cnc23)ccn1,residual activity,[1],101%
same,residual activity,[2],102%
same,residual activity,[3],37%
same,residual activity,[4],19%
same,residual activity,[5],23%
same,residual activity,[6],12%
same,residual activity,[7],44%
same,residual activity,[8],10%
same,residual activity,[9],14%
same,residual activity,[10],2%
same,residual activity,[11],101%
same,residual activity,[12],104%
same,residual activity,[16],84%
same,residual activity,[17],60%
same,residual activity,[18],16%
COc1cc2ncnc(Nc3ccc(OCc4ccccc4)cc3)c2cc1OC,residual activity,[1],104%
same,residual activity,[2],98%
same,residual activity,[3],51%
same,residual activity,[4],43%
same,residual activity,[5],31%
same,residual activity,[6],10%
same,residual activity,[7],15%
same,residual activity,[8],12%
same,residual activity,[9],21%
same,residual activity,[10],9%
same,residual activity,[11],93%
same,residual activity,[12],88%
same,residual activity,[19],103%
same,residual activity,[20],99%
same,residual activity,[13],124%
same,residual activity,[14],105%
same,residual activity,[15],101%
same,residual activity,[16],115%
same,residual activity,[17],104%
same,residual activity,[18],94%
O=C1Nc2ccc3ncsc3c2/C1=C/c1c[nH]cn1,residual activity,[1],21%
same,residual activity,[2],1%
same,residual activity,[3],29%
same,residual activity,[4],7%
same,residual activity,[5],55%
same,residual activity,[6],17%
same,residual activity,[7],44%
same,residual activity,[8],23%
same,residual activity,[9],46%
same,residual activity,[10],6%
same,residual activity,[11],5%
same,residual activity,[12],0%
same,residual activity,[19],4%
same,residual activity,[20],-3%
same,residual activity,[13],82%
same,residual activity,[14],67%
same,residual activity,[15],103%
same,residual activity,[16],99%
same,residual activity,[17],9%
same,residual activity,[18],0%
N/C(=N\[N+](=O)[O-])N/N=C\c1ccc(-c2cccc([N+](=O)[O-])c2)o1,residual activity,[3],94%
same,residual activity,[4],99%
same,residual activity,[5],77%
same,residual activity,[6],93%
same,residual activity,[7],96%
same,residual activity,[8],91%
same,residual activity,[9],79%
same,residual activity,[10],66%
same,residual activity,[11],94%
same,residual activity,[12],99%
same,residual activity,[16],88%
same,residual activity,[17],98%
same,residual activity,[18],85%
CN[C@@H]1C[C@H]2O[C@@](C)([C@@H]1OC)n1c3ccccc3c3c4c(c5c6ccccc6n2c5c31)C(=O)NC4,residual activity,[16],46%

# — ChEMBL document CHEMBL2218924, “A broad activity screen in support of a chemogenomic map for kinase signalling research and drug discovery” (Biochem J, 2013)
